Among the data in PubChem BioAssay (NCATS) are Potency values, retold here.

The structures appear in SMILES notation. Records with an inconclusive call do not appear. A call without a number means that no potency is given here. Active and inactive are the calls of the source. The call rests on the fitted dose curve; in most records, active means well fitted inhibition curve with a large enough effect; inconclusive means small, poorly fitted or top-dose-only effect; inactive means flat fitted curve, though single readings scatter.

Sequence of Calcium and integrin-binding protein 1 (Homo sapiens) (Q99828 whole entry, looked up): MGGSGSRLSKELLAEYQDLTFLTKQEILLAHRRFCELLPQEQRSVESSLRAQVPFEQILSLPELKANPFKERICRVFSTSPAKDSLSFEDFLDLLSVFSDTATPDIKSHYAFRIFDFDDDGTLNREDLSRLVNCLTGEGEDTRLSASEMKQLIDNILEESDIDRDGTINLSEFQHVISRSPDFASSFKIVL

For the test, the target named is Calcium and integrin-binding protein 1 (Homo sapiens) (UniProt Q99828). As to the kind of experiment: Primary qHTS for Identification of Calcium Integrin Binding Protein 1 (CIB1) Competitor (AID 1508620).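 Further: GST tagged CIB1 binding a fluorescein labelled alphaIIb integrin peptide tracer; top concentration of the series differs between compounds.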 Conditions: CIB1-GST / FITC-alphaIIb peptide fluorescence polarization; series mostly up to 114 µM. The method, boiled down:
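Fluorescence polarization competition: CIB1-GST (1 uM final) preincubated with compound 15 min at room temperature, then FITC-labeled alphaIIb peptide (100 nM final) added for another 15 min. Polarization read at Ex 480/Em 540.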
(In general: qHTS replaces the single test concentration by a dilution series.)
Take `Cc1cc(C)nc(NC(=S)N2CCN(c3ncccc3C(F)(F)F)CC2)c1`: the Potency result was “inactive”.

For `CN1CCN(c2cccc(Nc3nn4c(=O)c5ccc(C(F)(F)F)cc5nc4s3)c2)CC1`, the Potency result is “inactive”. For the compound `FC(F)(F)c1ccc(-c2nc(NCc3ccc(-c4ccnc(C(F)(F)F)c4)cc3)c3ccccc3n2)cc1`, the Potency entry was “inactive”. As for `Cc1ccc(OCCCn2c(CCNC(=O)C3CCCCC3)nc3ccccc32)cc1`, the entry is “inactive”; as for `CSc1cnc(-c2ccccc2C(C)C)nc1NCc1ccc(-c2cccnc2)cc1`, “inactive”. The value for `CCCCN(C)C(=O)Cn1nc(-c2ccc(F)cc2)ccc1=O` was “inactive”. The value for `Fc1cccc(CNc2ncnc3ccc(-c4ccc5c(c4)OCO5)cc23)c1` was “inactive”; that for `COc1ccc(C2=Nn3c(nnc3-c3ccccc3Cl)SC2)cc1OC1CCOC1` (configuration not stated) was “inactive”.

Regarding `O=c1c2ccccc2nc2sc(Nc3cccc(N4CCNCC4)c3)nn12`, the Potency result was “inactive”.

Take `Cc1cc(C)n2ncc(C(=O)Nc3ccc(C(F)(F)F)cc3)c2n1`: the Potency result was “inactive”. In the case of `CC1(C)CC(=O)C2=C(C1)NC(Nc1nc3ccccc3o1)=NC21CCCCC1`, the Potency entry was “inactive”. The value for `Fc1cc(Nc2nc(-c3ccncc3)nc3ccccc23)ccc1-c1ccncc1` was “inactive”. `Cn1nnnc1Sc1ncnc2scc(-c3ccc4c(c3)OCO4)c12`: the Potency entry was “inactive”.

Take `COc1cc(F)c(S(=O)(=O)N2CCCN(S(=O)(=O)c3cccc(N)c3)CC2)c(F)c1`: the Potency result is “inactive”.

With `Fc1cc(Nc2nc(-c3ccncc3)nc3ccccc23)ccc1N1CCCCC1`, the Potency result was “inactive”. Take `COc1ccc(OC)c(-c2nnc(NC(=O)Nc3ccc4ccccc4c3)s2)c1`: the Potency result is “inactive”. With `Cc1cc(C)nc(NC(=S)N2CCN(c3ccc(Cl)cc3S(C)(=O)=O)CC2)c1`, the Potency entry was “inactive”.
